Results reported in PubChem BioAssay.
Calls of active or inactive are those of the source.

Experiments:
Albumin (Bos taurus) = Albumin (Bos taurus) (UniProt P02769); experiment: bovine serum albumin binders on microarray, profiling panel, artefact control for SMM control protein annotation, biochemical, small-molecule microarray, Alexa647 label, 635/667 nm fluorescence (AID 1118); details: BSA-A647 binding, fluorescence 635 nm, higher = more signal;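 also: score merges 667 nm emission intensity and signal-to-noise per printed compound spot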
Albumin (Bos taurus), sequence (P02769 whole entry, looked up): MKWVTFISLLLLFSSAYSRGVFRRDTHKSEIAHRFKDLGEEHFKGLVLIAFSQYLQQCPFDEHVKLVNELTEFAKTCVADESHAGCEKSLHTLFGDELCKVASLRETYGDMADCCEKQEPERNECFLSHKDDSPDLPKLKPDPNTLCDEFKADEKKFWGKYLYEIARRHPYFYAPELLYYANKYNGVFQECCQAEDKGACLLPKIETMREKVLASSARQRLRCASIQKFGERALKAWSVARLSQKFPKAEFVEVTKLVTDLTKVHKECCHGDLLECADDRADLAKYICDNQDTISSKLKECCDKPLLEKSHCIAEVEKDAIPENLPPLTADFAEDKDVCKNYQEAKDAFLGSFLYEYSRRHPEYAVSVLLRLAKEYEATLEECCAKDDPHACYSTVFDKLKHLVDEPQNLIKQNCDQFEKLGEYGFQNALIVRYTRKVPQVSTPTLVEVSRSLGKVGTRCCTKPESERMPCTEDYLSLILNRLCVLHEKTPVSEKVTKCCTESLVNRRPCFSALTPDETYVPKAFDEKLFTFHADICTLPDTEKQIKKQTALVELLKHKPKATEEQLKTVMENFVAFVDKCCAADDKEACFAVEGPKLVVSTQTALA

[1] = small-molecule microarray binders of probe aXIP, primary screen, biochemical, NeuroSMM set, 635/667 nm fluorescence (AID 1119); details: higher = more signal, called active from +8 up or from −8 down;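 also: probe is the protein aXip251-270 applied at 1 µg/mL to compound-printed slides; binding of probe to printed compounds measured as 667 nm fluorescence plus signal to noise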
[2] = small-molecule binders of probe aNOTCH3, primary screen, biochemical, small-molecule microarray, 635/667 nm fluorescence (AID 1120); details: higher = more signal;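 also: probe is a biotin-tagged antibody raised against NOTCH3 rather than NOTCH3 protein; score merges spot fluorescence near 667 nm with spot signal to noise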
[3] = small-molecule binders of probe aNOTCH2, primary screen, biochemical, small-molecule microarray, 635/667 nm fluorescence (AID 1121); details: higher = more signal;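 also: score merges feature fluorescence read at 667 nm with its signal to noise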
[4] = biological target: Carbonic anhydrase 2 (Homo sapiens) (UniProt P00918); experiment: CAII small-molecule binders, profiling panel, biochemical, small-molecule microarray, Alexa647-labelled CAII (AID 1122); details: CAII-A647 binding fluorescence, higher = more signal
[5] = COS7 lysate on small-molecule microarray, probe aHis, 635 nm (AID 1123); details: COS7 cell lysate, fluorescence, higher = more signal;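 also: z-score combines 667nm fluorescence intensity with signal-to-noise per printed compound spot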
[6] = compound binding in COS7 lysate, probe aLAP1, primary screen, cell lysate, small-molecule microarray (AID 1124); details: probe aLAP1, fluorescence, higher = more signal;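 also: lysate comes from COS7 cells expressing LAP1 and is applied at 0.3 µg/mL; score merges spot fluorescence near 667 nm with signal-to-noise over triplicate slides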
Sam68 (KHDRBS1) = experiment: Sam68 small-molecule binders, primary screen, biochemical, small-molecule microarray, 635 nm fluorescence (AID 1125); details: small-molecule microarray binding, higher = more signal;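 also: score merges 667 nm channel intensity with signal to noise over triplicate slides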
[7] = tested on: Chordin-like protein 2 (CHRDL2); experiment: CHRDL2 small-molecule binders, primary screen, biochemical, small-molecule microarray, 635 nm fluorescence (AID 1126); details: small-molecule microarray binding, fluorescence 635 nm; higher = more signal;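 also: printed compound slides probed with Chrdl2 protein at 4 µg/mL for 1 h at 4 C; score merges 667 nm emission intensity with signal to noise over three replicate slides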
[8] = biological target: Concanavalin-A (Canavalia ensiformis) (UniProt P02866); experiment: ConA small-molecule binders, primary screen, artefact control for SMM control protein annotation, biochemical, small-molecule microarray, Alexa647 label, 635 nm (AID 1127); details: ConA-A647 binding fluorescence, higher = more signal;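 also: z combines 667 nm emission intensity with signal-to-noise across three replicate slides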
Concanavalin-A (Canavalia ensiformis), sequence (P02866 whole entry, looked up): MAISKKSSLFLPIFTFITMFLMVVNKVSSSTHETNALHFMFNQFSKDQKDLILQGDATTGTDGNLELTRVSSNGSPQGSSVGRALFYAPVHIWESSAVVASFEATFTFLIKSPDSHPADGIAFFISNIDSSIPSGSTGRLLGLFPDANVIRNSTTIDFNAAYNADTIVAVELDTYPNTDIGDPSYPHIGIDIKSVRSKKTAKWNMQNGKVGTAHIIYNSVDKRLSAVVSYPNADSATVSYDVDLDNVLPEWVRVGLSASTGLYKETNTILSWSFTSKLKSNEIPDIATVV

[9] = anti-His antibody binders, primary screen, artefact control for SMM control protein annotation, biochemical, small-molecule microarray, 635 nm fluorescence (AID 1128); details: anti-His Alexa647 antibody binding, higher = more signal;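 also: score merges feature fluorescence with signal-to-noise for each printed compound spot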
[10] = tested on: Human papillomavirus type 1a E7 protein (residues 1-88); experiment: HPV1a E7 small-molecule binders, primary screen, biochemical, small-molecule microarray, residues 1-88, 635 nm (AID 1129); details: small-molecule microarray binding, fluorescence 635 nm; higher = more signal
[11] = biological target: Focal adhesion kinase 1 (Homo sapiens) (UniProt Q05397); experiment: small-molecule microarray binders of FAK, primary screen, biochemical, 635/667 nm fluorescence, BSA, DTT (AID 1130); details: PTK2 binding, 635 nm fluorescence, higher = more signal;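 also: composite of spot emission at 667 nm and signal to noise over triplicate slides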
Focal adhesion kinase 1 (Homo sapiens), sequence (Q05397 whole entry, looked up): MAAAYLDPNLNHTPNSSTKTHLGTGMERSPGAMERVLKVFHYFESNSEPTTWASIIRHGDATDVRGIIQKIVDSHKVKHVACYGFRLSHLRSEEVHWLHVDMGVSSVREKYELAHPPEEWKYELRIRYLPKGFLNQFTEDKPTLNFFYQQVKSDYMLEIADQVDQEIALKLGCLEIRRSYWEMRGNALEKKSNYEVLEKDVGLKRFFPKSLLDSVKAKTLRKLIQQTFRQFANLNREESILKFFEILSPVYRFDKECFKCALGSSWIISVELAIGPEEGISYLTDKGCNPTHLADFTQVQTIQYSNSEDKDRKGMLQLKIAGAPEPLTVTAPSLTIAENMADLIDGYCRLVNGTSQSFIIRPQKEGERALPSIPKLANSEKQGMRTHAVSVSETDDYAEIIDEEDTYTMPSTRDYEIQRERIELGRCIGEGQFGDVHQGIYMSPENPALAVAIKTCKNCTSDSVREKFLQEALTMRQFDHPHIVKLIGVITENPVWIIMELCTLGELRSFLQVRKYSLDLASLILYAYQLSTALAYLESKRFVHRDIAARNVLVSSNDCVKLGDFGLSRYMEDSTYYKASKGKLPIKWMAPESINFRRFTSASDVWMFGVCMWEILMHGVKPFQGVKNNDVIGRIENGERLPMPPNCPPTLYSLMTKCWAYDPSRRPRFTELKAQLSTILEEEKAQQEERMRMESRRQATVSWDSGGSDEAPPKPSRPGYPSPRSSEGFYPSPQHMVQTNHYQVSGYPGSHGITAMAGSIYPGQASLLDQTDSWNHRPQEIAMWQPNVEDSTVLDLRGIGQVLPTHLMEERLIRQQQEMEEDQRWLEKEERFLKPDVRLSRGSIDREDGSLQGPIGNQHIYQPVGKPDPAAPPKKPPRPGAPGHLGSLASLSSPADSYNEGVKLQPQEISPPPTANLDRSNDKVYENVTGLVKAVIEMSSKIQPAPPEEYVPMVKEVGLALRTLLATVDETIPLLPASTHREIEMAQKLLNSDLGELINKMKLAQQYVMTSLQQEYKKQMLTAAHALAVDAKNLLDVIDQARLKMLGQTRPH

[12] = tested on: Fibrinogen (Alexa647-labelled); experiment: fibrinogen binders on compound microarrays, profiling panel, artefact control for SMM control-protein annotation, biochemical, small-molecule microarray, 635/667 nm fluorescence (AID 1131); details: fibrinogen-A647 binding fluorescence, higher = more signal;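 also: z-score merges 667 nm fluorescence with per-spot signal-to-noise over triplicate slides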
[13] = biological target: Follistatin (Homo sapiens) (UniProt P19883); experiment: follistatin binders on small-molecule microarrays, primary screen, biochemical, small-molecule microarray, 635/667 nm fluorescence (AID 1132); details: FST binding, 635 nm fluorescence, higher = more signal
Follistatin (Homo sapiens), sequence (P19883 whole entry, looked up): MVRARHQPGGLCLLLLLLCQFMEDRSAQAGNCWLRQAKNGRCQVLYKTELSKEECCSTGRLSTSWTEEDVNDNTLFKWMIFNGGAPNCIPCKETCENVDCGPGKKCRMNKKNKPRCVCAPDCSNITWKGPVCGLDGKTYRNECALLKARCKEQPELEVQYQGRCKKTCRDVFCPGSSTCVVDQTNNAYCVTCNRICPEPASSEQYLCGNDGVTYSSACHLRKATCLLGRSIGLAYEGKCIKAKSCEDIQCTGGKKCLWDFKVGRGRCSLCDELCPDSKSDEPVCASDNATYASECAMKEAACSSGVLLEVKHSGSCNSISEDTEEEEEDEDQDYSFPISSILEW

[14] = biological target: Fibroblast growth factor 2 (Homo sapiens) (UniProt P09038); experiment: FGF2 binders on small-molecule microarrays, primary screen, biochemical, small-molecule microarray, 635/667 nm fluorescence (AID 1133); details: small-molecule microarray binding, FGF2, fluorescence 635/667; higher = more signal
Fibroblast growth factor 2 (Homo sapiens), sequence (P09038 whole entry, looked up): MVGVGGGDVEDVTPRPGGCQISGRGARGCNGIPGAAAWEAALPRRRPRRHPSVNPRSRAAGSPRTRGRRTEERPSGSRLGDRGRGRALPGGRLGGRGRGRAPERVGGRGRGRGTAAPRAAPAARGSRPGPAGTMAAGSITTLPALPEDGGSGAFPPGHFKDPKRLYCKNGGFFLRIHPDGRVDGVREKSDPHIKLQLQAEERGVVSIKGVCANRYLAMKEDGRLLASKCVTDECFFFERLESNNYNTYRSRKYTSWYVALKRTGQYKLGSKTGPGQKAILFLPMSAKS

[15] = mitochondrial membrane potential change in A549 cells, profiling panel, cell-based, JC-1 fluorescence, basal, 24 h, 100 nL (AID 1138); details: higher = more signal;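 also: A549 lung adenocarcinoma cells under basal conditions with no added stimulus; test concentration not given here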
Lefty1 = Lefty1 binders on small-molecule microarrays, primary screen, biochemical, small-molecule microarray, 635/667 nm fluorescence (AID 1139); details: small-molecule microarray binding, fluorescence 635/667; higher = more signal
[16] = tested on: wheat germ agglutinin (Triticum aestivum), Alexa647-labelled; experiment: wheat germ agglutinin binders on compound microarrays, profiling panel, artefact control for SMM control-protein annotation, biochemical, small-molecule microarray, 635/667 nm fluorescence (AID 1140); details: WGA-A647 binding, 635 nm fluorescence, higher = more signal;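 also: score merges 667 nm feature emission with signal to noise over triplicate slides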
[17] = biological target: Luciferin 4-monooxygenase (Photinus pyralis) (UniProt P08659); experiment: firefly luciferase enzyme inhibitors, primary screen, biochemical, luminescence, purified enzyme, 2006 set (AID 1141); details: SteadyGlo luminescence, 30 min, higher = more signal, called active from +8 up or from −8 down;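 also: cell-free assay with purified firefly luciferase at 100 ng per well in PBS; test concentration not given here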
Luciferin 4-monooxygenase (Photinus pyralis), sequence (P08659 whole entry, looked up): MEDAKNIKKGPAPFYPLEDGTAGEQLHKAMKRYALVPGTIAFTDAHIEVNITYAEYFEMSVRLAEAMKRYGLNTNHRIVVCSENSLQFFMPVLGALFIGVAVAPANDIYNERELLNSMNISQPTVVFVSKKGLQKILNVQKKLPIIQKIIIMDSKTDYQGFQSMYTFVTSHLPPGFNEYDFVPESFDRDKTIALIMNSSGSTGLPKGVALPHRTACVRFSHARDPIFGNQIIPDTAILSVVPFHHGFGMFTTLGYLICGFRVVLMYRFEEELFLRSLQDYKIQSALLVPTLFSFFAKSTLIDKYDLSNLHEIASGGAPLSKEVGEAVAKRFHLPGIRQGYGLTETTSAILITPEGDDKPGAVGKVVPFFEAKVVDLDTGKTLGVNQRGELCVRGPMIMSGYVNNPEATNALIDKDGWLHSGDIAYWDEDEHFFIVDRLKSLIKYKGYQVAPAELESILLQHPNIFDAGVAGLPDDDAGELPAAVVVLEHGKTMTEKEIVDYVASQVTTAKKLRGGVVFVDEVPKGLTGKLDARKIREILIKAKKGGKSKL

Structure (SMILES) | composite z-score (Albumin (Bos taurus)) | composite Z-score [1] | composite z-score [2] | composite z-score [3] | composite z-score [4] | composite z-score [5] | composite z-score [6] | composite z-score (Sam68 (KHDRBS1)) | composite z-score [7] | composite z-score [8] | composite z-score [9] | composite z-score [10] | composite z-score [11] | composite z-score [12] | composite z-score [13] | composite z-score [14] | z-score [15] | composite z-score (Lefty1) | composite z-score [16] | z-score [17]
CC[C@@H](O[Si](C#C[Si](C(C)C)(C(C)C)C(C)C)(C(C)C)C(C)C)c1cn([C@H](CO)Cc2ccccc2)nn1 | 0.239 | 0.133 (inactive) | -0.0077 | -0.0995 | 0.409 | 0.398 | 0.0485 | 1.09 | 0.414 | 0.346 | 0.0554 | 0.339 | 0.324 | 0.412 | 0.448 | 0.729 | -0.208 | 1.21 | 0.884 | 0.635 (inactive)
O=C1NC(=O)C2C1C=CC(C(O)C(O)CO)N2Nc1ccccn1 (stereo not given) | 0.319 | 0.035 (inactive) | 0.0026 | -0.207 | 0.315 | 0.344 | 0.635 | 0.523 | 0.105 | 0.932 | 0.37 | 0.434 | -0.201 | 0.485 | 0.176 | -0.0885 | 0.767 | 0.0364 | 0.333 | -1.41 (inactive)
Cc1ccc(S[C@]2(C(=O)NCC(C)C)CC(=O)N(C(C)C)[C@@H]2c2ccc(CO)cc2I)cc1 | -0.0268 | 0.849 (inactive) | -0.019 | -0.057 | 0.56 | 1.07 | 0.801 | -0.236 | -0.802 | -1.16 | -1.38 | -0.807 | -0.0038 | -0.942 | -0.888 | 0.101 | -0.294 | -1.16 | -0.353 | -0.965 (inactive)
CCCCN1CC=CC23O[C@@H]4/C=C\CCC(C)OC(=O)C4[C@H]2C(=O)N(CCO)[C@@H]3C1=O (stereo not given in full) | 0.197 | 2.55 (inactive) | -0.0745 | -0.101 | 0.97 | 2.47 | 1.49 | 0.852 | -0.789 | -0.833 | 3.24 | -0.424 | 0.548 | -1.18 | -0.531 | -1.49 | -0.145 | 0.0422 | -0.169 | 1.1 (inactive)
